Each structure is given as a SMILES string. Out of some 330,000 compounds screened, about 650 (0.2%) were called active. What follows is part of a selection rich in actives, with near analogues and random picks from the rest. A number with no mark means an inactive call. Cut-off read from the data, not from the text of the source: active = inhibition above about 50%; inactive = the rest.

Chain of Integrin alpha-4 (Homo sapiens) (P13612 whole entry, looked up): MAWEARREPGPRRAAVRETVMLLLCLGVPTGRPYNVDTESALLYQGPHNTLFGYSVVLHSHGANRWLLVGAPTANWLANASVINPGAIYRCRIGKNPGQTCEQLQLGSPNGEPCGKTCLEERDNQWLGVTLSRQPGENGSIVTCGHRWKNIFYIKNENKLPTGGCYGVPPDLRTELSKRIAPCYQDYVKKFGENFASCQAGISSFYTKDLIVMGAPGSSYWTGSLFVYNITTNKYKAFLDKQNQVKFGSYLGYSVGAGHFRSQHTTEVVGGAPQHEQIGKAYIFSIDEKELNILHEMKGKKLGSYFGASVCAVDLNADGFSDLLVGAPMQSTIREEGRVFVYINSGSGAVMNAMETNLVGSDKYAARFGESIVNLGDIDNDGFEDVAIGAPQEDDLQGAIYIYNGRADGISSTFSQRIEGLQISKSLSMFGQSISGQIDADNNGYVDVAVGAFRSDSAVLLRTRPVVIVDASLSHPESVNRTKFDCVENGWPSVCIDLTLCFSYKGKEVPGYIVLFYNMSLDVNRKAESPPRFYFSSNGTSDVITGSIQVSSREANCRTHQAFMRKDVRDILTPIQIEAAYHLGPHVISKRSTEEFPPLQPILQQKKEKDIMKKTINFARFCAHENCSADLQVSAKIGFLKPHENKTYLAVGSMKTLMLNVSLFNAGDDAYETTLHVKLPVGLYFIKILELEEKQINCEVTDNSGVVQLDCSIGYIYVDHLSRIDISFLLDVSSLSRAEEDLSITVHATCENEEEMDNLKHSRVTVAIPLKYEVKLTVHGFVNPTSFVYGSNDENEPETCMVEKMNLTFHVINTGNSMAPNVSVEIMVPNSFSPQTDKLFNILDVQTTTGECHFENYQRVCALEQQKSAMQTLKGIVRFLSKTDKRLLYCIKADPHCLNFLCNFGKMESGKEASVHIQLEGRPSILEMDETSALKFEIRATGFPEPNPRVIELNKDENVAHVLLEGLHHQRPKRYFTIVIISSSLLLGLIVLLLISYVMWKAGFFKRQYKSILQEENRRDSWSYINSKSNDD

This assay addresses Integrin alpha-4 (Homo sapiens) (UniProt P13612). Nature of the assay: VLA-4 integrin binding inhibitors – MLPCN library, flow cytometry, VLA-4 expressing cells, VLA-4 allosteric modulator project, primary screen (AID 2557). The note with it: ligand binding flow cytometry, hits give high values, about 7 µM as worked out from the volumes in the protocol.
For orientation: inhibition means the drop in the measured response relative to a control, in per cent. Turning to `COC(=O)[C@@]12CCCN1[C@H](c1ccc(-c3ccc(F)cc3)c(OC)c1)[C@H]1C(=O)N(C)C(=O)[C@H]12`, the inhibition is 21.7%. As for `CCc1ccc(NC(=O)Cn2nc(C)c([N+](=O)[O-])c2C)cc1`, the inhibition was -5.52%. For `Cc1c(C=O)c2ccccn2c1C(=O)c1ccncc1` the value was 11.9%. As to `CC1(C(=O)NCCc2c[nH]c3ccccc23)C=CC2(CCCCC2)N1C(=O)c1ccccc1` (centres undefined), the inhibition was 52.7% (active). On to `CCNC(=S)NNC(=O)Cc1ccccc1`, for which the inhibition is 94.9% (active). For `CCO[C@H]1OC(C(=O)NCc2ccccc2)=C[C@@H](c2coc3ccccc3c2=O)[C@@H]1CCCO` the value was -1.21%; for `COc1ccccc1NC(=O)/C=C/C(N)=O`, 17.5%; for `O=C(CN1CCOCC1)Nc1cccc([N+](=O)[O-])c1`, -3.87%. Turning to `O=C(Nn1c(-c2ccccc2)nc2ccccc2c1=O)c1ccc([N+](=O)[O-])cc1`, the inhibition was 52% (active). For `O=C(CN1C(=O)NC2(CCCCC2)C1=O)NCCc1c[nH]c2ccccc12` the value was 4.17%; for `Cn1c(=NC(=O)c2ccc3c(c2)OCCO3)sc2cc(S(C)(=O)=O)ccc21`, 4.69%; for `CCOC(=O)c1ccc(NC(=O)c2ccc(NC(=O)C3CCCO3)cc2)cc1` (centres undefined), 6.76%. To `NNC(=O)COc1ccc(C2SCCS2)cc1` belongs 54.2% (active); to `CCOP(=O)(OCC)C(Nc1ccc([N+](=O)[O-])cc1)c1ccc(Cl)cc1` (centres undefined), -0.81%. To `COc1cccc(CCNC(=O)c2cccc(NC(=O)C3=C(C)OCCS3)c2)c1` belongs 4.07%.

Take `COc1ccc(-c2cc(C(=O)N3CCN(Cc4ccc5c(c4)OCO5)CC3)on2)cc1OC`: the inhibition is 4.54%.

Regarding `O=C(CN(C(=O)c1nsc(Cl)c1Cl)c1cccc(F)c1)NC1CCCC1`, the inhibition was 5.34%. To `O=C(C1CCCO1)N1CCN(C(=S)NC2CC2)CC1` (centres undefined) belongs 8.17%; to `COc1cccc(-c2cccc(NC(=O)C3CCN(C4CCC4)CC3)c2)c1`, 58.8% (active). On to `CC(=O)N1CCOc2ccc(S(=O)(=O)N3CCC(C(=O)Nc4ccccc4F)CC3)cc21`, for which the inhibition was 47.6%. To `Cc1cccc(NC(=O)NC2(C)CCS(=O)(=O)C2)c1` (centres undefined) belongs 7.4%; to `Cc1ccc(S(=O)(=O)N(Cc2ccccc2)c2ccccn2)cc1[N+](=O)[O-]`, 6.28%. To `CCOC(=O)Nc1ccc(NC(=O)OCC)cc1` belongs 10.4%; to `CC1(C)S[C@@H]2[C@H](N=CN3CCCCCC3)C(=O)N2[C@H]1C(=O)O`, 4.34%.

The record behind these values is PubChem BioAssay AID2557 (NMMLSC, 2010).
